Calls of active or inactive are those of the source.

Here are results for six molecules from PubChem BioAssay.

The subject of test [1] is Plasmodium falciparum Sir2 (PF13_0152, Sir2A). As to the kind of experiment: Plasmodium falciparum Sir2A binding compounds – biochemical, small-molecule microarray, 635 nm fluorescence, primary screen (AID 1098).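 Note: score merges spot fluorescence intensity with its signal-to-noise ratio.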 Conditions: fluorescence 635 nm, higher = more signal.
A short description of test [2]: probe aDKK1 binding to arrayed compounds – biochemical, biotinylated probe, 635/667 nm fluorescence, primary screen (AID 1099).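 Note: score merges 667nm spot fluorescence with signal to noise across triplicate slides.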 As to conditions: small-molecule microarray, higher = more signal.
Test [3] in a line: probe aCHRDL2 binding to arrayed compounds – biochemical, biotinylated probe, 635/667 nm fluorescence, primary screen (AID 1100). Conditions: small-molecule microarray, higher = more signal.
A short description of test [4]: change in splice reporter luminescence, either direction, cell-based, HEK293, spliceosome inhibition project, primary screen (AID 1101).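 Note: HEK293 cells carrying a splicing-competent luciferase reporter gene; test concentration not given here.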 As to conditions: HEK293 splicing luciferase reporter, 24 h, higher = more signal, called active from +8 up or from −8 down. In general terms: A reporter such as luciferase makes a cellular process visible.
In test [5] the target is Fibroblast growth factor 10 (Homo sapiens) (UniProt O15520). Kind of test: compounds binding fibroblast growth factor 10 – biochemical, small-molecule microarray, 635 nm fluorescence, primary screen (AID 1102). Conditions: FGF10 binding, fluorescence 635 nm, higher = more signal.
Chain of Fibroblast growth factor 10 (Homo sapiens) (O15520 whole entry, looked up): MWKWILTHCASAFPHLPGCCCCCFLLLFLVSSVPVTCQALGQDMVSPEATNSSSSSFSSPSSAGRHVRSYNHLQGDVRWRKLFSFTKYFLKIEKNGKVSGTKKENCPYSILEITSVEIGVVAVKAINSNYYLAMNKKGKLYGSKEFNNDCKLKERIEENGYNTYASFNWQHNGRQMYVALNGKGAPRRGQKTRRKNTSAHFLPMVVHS
The subject of test [6] is glycogen synthase kinase-3 (GSK3A per assay name; protocol says GSK3B). As to the kind of experiment: compounds binding glycogen synthase kinase-3 – biochemical, small-molecule microarray, 635 nm fluorescence, GSK3A, primary screen (AID 1103). Note: the record names both GSK3A and GSK3B. Conditions: fluorescence 635 nm, higher = more signal.
Test [7] addresses Epidermal growth factor receptor (Homo sapiens) (UniProt P00533). Kind of test: compounds binding epidermal growth factor receptor – biochemical, small-molecule microarray, 635 nm fluorescence, primary screen (AID 1104).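 Note: score merges 667 nm emission intensity with spot signal to noise over triplicate slides.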 Conditions: EGFR binding, higher = more signal.
In test [8] the target is Follistatin-related protein 3 (Homo sapiens) (UniProt O95633). Kind of test: compounds binding follistatin-related protein 3 – biochemical, small-molecule microarray, 635 nm fluorescence, primary screen (AID 1105).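 Note: score merges emission near 667 nm and signal to noise per printed spot across three slides.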 As to conditions: FSTL3 binding, higher = more signal.
Chain of Follistatin-related protein 3 (Homo sapiens) (O95633 whole entry, looked up): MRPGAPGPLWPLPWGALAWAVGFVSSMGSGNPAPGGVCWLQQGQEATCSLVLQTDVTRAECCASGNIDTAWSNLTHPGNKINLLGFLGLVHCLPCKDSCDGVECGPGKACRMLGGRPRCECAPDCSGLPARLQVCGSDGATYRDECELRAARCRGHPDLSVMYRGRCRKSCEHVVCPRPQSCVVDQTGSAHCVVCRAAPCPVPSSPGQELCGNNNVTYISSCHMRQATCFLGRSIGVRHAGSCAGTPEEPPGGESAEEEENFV
Test [9] addresses Dickkopf-related protein 1 (Homo sapiens) (UniProt O94907). As to the kind of experiment: small molecules binding DKK1 protein – biochemical, small-molecule microarray, 635 nm fluorescence scan, primary screen (AID 1106).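 Note: score merges emission near 667 nm with signal to noise over three replicate slides.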 As to conditions: higher = more signal.
Test [10] relates to Inhibin beta A chain (activin A). Kind of test: small molecules binding activin A – biochemical, small-molecule microarray, 635 nm fluorescence scan, primary screen (AID 1107).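 Note: mouse activin A protein probed at 4.33 µg/mL on printed slides; score merges bound-protein fluorescence near 667 nm with spot signal-to-noise.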 Conditions: INHBA, higher = more signal.
Test [11] deals with Human papillomavirus type 1a protein E7 (residues 44-93). As to the kind of experiment: small molecules binding HPV E7 44-93 – biochemical, small-molecule microarray, residues 44-93, 635 nm fluorescence, primary screen (AID 1108).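 Note: E7 fragment applied at 1 µg/mL in TBST for 1 h at 4 C; score combines spot fluorescence with its signal to noise ratio.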 As to conditions: fluorescence 635 nm, higher = more signal.
Test [12] is described as follows: hepatitis C replication reporter changes, two-sided – Huh7 cells, luciferase reporter, HCV replication inhibitor project, primary screen (AID 1109).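 Note: huh7 hepatoma cells harbouring a luciferase neomycin HCV replicon reporter; luciferase luminescence as measure of HCV replicon replication; test concentration not given here.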 Conditions: Huh7 HCV replicon luciferase reporter, 48 h; higher = more signal.
For test [13], the target named is Left-right determination factor 2 (Homo sapiens) (UniProt O00292). Kind of test: small molecules binding LEFTY2 protein – biochemical, small-molecule microarray, 635 nm fluorescence scan, primary screen (AID 1110). As to conditions: higher = more signal.
Chain of Left-right determination factor 2 (Homo sapiens) (O00292 whole entry, looked up): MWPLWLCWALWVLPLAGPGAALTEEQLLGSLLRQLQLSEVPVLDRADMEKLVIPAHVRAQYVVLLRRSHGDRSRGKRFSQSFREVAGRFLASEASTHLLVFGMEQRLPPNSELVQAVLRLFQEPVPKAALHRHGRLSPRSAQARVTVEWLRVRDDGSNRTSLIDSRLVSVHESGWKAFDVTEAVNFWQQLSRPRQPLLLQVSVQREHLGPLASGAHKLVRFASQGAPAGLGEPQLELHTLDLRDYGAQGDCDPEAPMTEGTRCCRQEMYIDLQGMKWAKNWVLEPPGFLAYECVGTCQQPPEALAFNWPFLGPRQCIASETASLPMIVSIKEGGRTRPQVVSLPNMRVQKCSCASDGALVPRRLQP
The target in test [14] is Calmodulin-1 (Homo sapiens) (UniProt P0DP23). As to the kind of experiment: small molecules binding calmodulin-1 with EGTA – biochemical, small-molecule microarray, Cy5-labelled CALM1, profiling panel (AID 1111).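 Note: labelled calmodulin applied in Tris saline Tween buffer holding calcium plus EGTA and DTT.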 Conditions: Cy5-CALM1 binding fluorescence, higher = more signal.
For test [15] the target is unchanged. Kind of test: small molecules binding Ca-loaded calmodulin-1 – biochemical, small-molecule microarray, Cy5-labelled CALM1, plus calcium, artefact control for SMM control-protein annotation, profiling panel (AID 1112).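 Note: score merges spot fluorescence with signal to noise from triplicate slides.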 As to conditions: Cy5-CALM1 binding fluorescence, higher = more signal.
Test [16] is described as follows: probe aWnt5a binding to arrayed compounds – biochemical, biotinylated probe, 635/667 nm fluorescence, primary screen (AID 1113).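 Note: score merges 667 nm fluorescence intensity with signal-to-noise per printed feature.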 As to conditions: small-molecule microarray, higher = more signal.
Test [17] can be described thus: probe aShh binding to arrayed compounds – biochemical, biotinylated probe, 635/667 nm fluorescence, primary screen (AID 1114).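 Note: probe is biotin-labelled aShh protein from a stem cell growth factor screen; measures binding of labelled protein to compounds printed on the slide; score merges feature fluorescence at 667 nm with signal-to-noise.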 As to conditions: small-molecule microarray, higher = more signal.
Test [18] in a line: probe aNog binding to arrayed compounds – biochemical, biotinylated probe, 635/667 nm fluorescence, primary screen (AID 1115).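 Note: probe is biotinylated aNog protein used at 0.15 µg/mL for 1 h at 4 C; z-score combines 667 nm fluorescence of each spot with its signal to noise.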 As to conditions: small-molecule microarray, higher = more signal.
Test [19] concerns the target Torsin-1A-interacting protein 1 (Homo sapiens) (UniProt Q5JTV8). As to the kind of experiment: compound microarray binding of lysate hLAP1 – cell lysate, small-molecule microarray, COS7 lysate, 635/667 nm fluorescence, primary screen (AID 1116). As to conditions: 635 nm fluorescence, higher = more signal.
Test [20] has as its target Alpha-bungarotoxin (Bungarus multicinctus) (UniProt P60615). Kind of test: compounds binding labelled alpha-BTX control protein – biochemical, small-molecule microarray, Alexa647 label, 635/667 nm fluorescence, artefact control for SMM control protein annotation, profiling panel (AID 1117). As to conditions: alpha-BTX-A647 binding fluorescence, higher = more signal.

Chain of Epidermal growth factor receptor (Homo sapiens) (P00533 whole entry, looked up): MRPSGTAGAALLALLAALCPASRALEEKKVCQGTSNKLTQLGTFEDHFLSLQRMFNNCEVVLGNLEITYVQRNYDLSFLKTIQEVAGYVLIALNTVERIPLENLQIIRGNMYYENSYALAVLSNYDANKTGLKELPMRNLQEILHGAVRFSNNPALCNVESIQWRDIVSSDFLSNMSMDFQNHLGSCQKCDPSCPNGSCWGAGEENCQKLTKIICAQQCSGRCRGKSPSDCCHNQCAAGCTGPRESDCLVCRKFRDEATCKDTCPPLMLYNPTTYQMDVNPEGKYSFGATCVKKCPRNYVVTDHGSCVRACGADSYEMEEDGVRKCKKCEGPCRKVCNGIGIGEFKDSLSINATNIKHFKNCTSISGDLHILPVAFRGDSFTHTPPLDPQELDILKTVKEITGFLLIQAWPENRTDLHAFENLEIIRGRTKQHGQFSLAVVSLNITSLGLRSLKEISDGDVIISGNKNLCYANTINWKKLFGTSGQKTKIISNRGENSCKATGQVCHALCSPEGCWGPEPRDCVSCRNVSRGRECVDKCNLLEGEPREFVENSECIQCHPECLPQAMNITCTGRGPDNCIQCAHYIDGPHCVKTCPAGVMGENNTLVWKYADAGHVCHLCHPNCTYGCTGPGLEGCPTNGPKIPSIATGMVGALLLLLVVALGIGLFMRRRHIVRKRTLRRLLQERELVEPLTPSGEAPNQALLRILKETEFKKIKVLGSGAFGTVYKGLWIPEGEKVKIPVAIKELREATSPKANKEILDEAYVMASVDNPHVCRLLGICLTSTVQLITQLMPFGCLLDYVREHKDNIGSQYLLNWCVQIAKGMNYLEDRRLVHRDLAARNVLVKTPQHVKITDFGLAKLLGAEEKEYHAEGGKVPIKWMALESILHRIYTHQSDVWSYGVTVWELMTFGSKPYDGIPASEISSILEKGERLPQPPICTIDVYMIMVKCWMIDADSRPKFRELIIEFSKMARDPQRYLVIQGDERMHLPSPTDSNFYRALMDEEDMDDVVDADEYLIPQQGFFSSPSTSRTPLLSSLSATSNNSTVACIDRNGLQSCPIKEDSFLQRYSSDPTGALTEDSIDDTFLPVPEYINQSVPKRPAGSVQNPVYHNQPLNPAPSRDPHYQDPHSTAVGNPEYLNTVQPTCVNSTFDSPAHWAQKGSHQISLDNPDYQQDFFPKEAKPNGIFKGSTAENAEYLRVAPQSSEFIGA
Chain of Dickkopf-related protein 1 (Homo sapiens) (O94907 whole entry, looked up): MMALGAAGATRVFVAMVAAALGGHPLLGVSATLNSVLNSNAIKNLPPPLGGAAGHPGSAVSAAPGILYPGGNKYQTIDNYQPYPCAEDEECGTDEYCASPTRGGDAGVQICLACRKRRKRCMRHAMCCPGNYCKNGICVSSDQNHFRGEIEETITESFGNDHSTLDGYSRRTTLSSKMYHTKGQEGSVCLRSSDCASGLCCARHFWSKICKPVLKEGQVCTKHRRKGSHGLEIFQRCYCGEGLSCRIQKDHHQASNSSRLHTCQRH
Chain of Torsin-1A-interacting protein 1 (Homo sapiens) (Q5JTV8 whole entry, looked up): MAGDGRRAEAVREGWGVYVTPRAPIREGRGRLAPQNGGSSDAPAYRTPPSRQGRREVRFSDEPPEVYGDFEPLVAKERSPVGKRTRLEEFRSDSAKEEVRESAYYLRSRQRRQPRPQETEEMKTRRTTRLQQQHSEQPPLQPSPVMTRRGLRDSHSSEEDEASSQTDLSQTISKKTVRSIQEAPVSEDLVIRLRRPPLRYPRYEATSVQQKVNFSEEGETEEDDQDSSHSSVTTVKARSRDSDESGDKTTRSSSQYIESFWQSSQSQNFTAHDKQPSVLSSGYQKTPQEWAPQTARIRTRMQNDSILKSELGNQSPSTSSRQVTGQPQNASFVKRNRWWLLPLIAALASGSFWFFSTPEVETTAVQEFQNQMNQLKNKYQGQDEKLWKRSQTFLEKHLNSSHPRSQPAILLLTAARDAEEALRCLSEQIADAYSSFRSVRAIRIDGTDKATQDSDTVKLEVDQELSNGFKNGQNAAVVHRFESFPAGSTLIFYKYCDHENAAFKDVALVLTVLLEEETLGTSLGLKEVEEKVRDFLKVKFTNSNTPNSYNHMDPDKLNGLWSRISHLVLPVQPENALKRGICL
Chain of Alpha-bungarotoxin (Bungarus multicinctus) (P60615 whole entry, looked up): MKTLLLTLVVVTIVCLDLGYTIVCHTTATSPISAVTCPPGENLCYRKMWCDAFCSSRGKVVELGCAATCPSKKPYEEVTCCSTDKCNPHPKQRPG

Turning to `C=CC[C@]1(C(=O)NCc2ccccc2)N=C(c2ccc(OCCCO)cc2)O[C@H]1c1ccccc1`, the composite z-score in test [1] was 0.689; in test [2] it was 0.213; in test [3], 1.06; in test [5], 0.462; in test [6] it was 0.165; in test [7] it was -0.29. Further, the composite z-score in test [8] was 0.291; in [9] it was -0.328; in [10], 0.173; in [11] it was 1.46; in test [13], -0.778; in test [14] it was 0.392. Further, the composite z-score in [15] was -0.483; in [16] it was -0.0944; in [17] it was 0.696; in [18], 0.257; in test [19], 1.62; in test [20], 2.46. The values for the z-score in test [4] and in [12] were 0.332 (inactive) and -2.41, respectively.

In the case of `CCN1C(=O)[C@H]2[C@H]3[C@H](O)[C@H](O)CC(=NO[C@@H]4O[C@H](CO)[C@@H](O)[C@H](O)[C@H]4O)[C@@H]3CC[C@H]2C1=O`, the composite z-score in test [1] is 0.562; in test [2] it was -0.291; in test [3] it was -0.233; in [5] it was -0.584; in test [6], -1.42; in [7] it was -0.831. For the same molecule, the composite z-score in test [8] was -0.534; in test [9], -0.0655; in test [10], 0.613; in [11], -2.4; in [13], -0.251; in [14], -0.665. Also, the composite z-score in test [15] was -0.813; in test [16] it was -0.18; in test [17], -0.545; in [18], -0.1; in test [19], -0.442; in [20], -0.479. In addition, the results for the z-score in test [4] and in [12] were -0.448 (inactive) and 0.26, respectively.

On to `CCOC(=O)CCN1C(=O)[C@H]2[C@H]3[C@H](O)C=CC(=O)[C@@H]3CC[C@H]2C1=O`, for which the composite z-score in test [1] was 0.0705; in [2], -0.222; in [3], -0.437; in [5], 0.605; in test [6], 0.323; in test [7] it was 0.678. Moreover, the composite z-score was 0.518 in [8]; 0.541 in test [9]; -0.0901 in test [10]; -0.219 in [11]; 0.61 in test [13]; -0.0738 in [14]. Besides, the composite z-score is -0.583 in test [15]; -0.202 in test [16]; -0.262 in [17]; -0.147 in [18]; 0.174 in test [19]; 0.335 in test [20]. Besides, the z-score in [4] was -0.173 (inactive); in test [12], 0.158.

For the molecule `CCOc1ccc(N2C(=O)/C(=C/C=C/c3ccccc3OC)S(=O)(=O)C2c2cccc([N+](=O)[O-])c2)cc1` (stereo not given), the composite z-score is -0.379 in test [1]; 0.0757 in test [2]; 0.42 in test [3]; 0.226 in test [5]; 0.342 in test [6]; 0.549 in test [7]. The composite z-score in test [8] was 0.393; in test [9], 0.218; in test [10], 0.61; in test [11], -0.432; in test [13] it was 0.49; in [14], 1.27. For the same molecule, the composite z-score was 0.545 in test [15]; 0.0017 in [16]; -0.2 in test [17]; 0.0373 in test [18]; 0.351 in test [19]; 0.321 in test [20]. In addition, the z-score in test [4] is 1.04 (inactive); in test [12] it was -2.17.

As for `Cc1cc2c(c(=O)o1)[C@H](O)[C@H]1O[C@H]1C2=O`, the composite z-score in [1] is 0.412; in test [2], -0.178; in test [3], -0.245; in [5], 0.88; in [6], 0.191; in [7], 0.0205. Moreover, the composite z-score was -0.139 in [8]; -0.0438 in test [9]; 0.623 in test [10]; -1.5 in [11]; 0.761 in test [13]; -0.766 in test [14]. The composite z-score in test [15] was -1.38; in test [16] it was -0.208; in [17] it was 0.0048; in test [18] it was -0.359; in test [19], 0.17; in test [20] it was 0.0658. Also, the figures for the z-score in test [4] and in test [12] were -0.331 (inactive) and -2.16, respectively.

For the molecule `COc1ccc(-c2nc3c(c4c2C[C@H](C)OC4)CN(CCC(C)C)CC3)cc1`, the composite z-score in test [1] was 0.785; in [2], -0.0348; in [3] it was -0.514; in [5] it was 1.02; in test [6], 1.08; in test [7], 0.472. Besides, the composite z-score in test [8] is 1; in test [9] it was 0.388; in test [10], -0.296; in test [11], 1.35; in test [13], 0.6; in test [14], 0.518. Further, the composite z-score in test [15] was 0.038; in test [16], -0.0239; in test [17], 0.123; in test [18], -0.131; in test [19], 0.269; in [20], 0.615. Also, the z-score in test [4] is 0.386 (inactive); in [12], -0.257.
